These results are taken from publication PMC7862700, “An all-to-all approach to the identification of sequence-specific readers for epigenetic DNA modifications on cytosine”.

Common to all, as to assay: DAPPL (digital affinity profiling via proximity ligation, sequencing); 10 mM Tris-HCl pH 7.5, 50 mM NaCl, 1 mM DTT, 4% glycerol, room temperature, 30 min; GST-TFs on glutathione beads, 16-mer random dsDNA library, 0.1% formaldehyde crosslink after washing; high values mean tight binding
Holding throughout (settings): protein: recombinant; tags: N-terminal GST; dsDNA, one strand shown

One test addresses T1, FLI1 (Homo sapiens, UniProt Q01543 1-452).
T1 sequence: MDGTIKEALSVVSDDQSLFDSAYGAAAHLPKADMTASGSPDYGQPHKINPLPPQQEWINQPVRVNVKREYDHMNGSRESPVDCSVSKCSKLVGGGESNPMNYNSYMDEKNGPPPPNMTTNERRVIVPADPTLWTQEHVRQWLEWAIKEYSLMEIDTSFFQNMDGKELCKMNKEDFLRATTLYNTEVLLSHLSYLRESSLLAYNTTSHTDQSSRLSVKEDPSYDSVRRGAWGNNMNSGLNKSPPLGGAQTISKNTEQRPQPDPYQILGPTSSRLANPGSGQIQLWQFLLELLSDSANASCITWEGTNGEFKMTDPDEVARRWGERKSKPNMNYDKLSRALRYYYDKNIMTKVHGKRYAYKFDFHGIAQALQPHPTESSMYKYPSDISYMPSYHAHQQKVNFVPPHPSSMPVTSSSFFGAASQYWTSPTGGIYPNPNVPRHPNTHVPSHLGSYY
The gist of the method: (§1)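 Human transcription factors carrying a GST fusion were produced in yeast, bound to glutathione beads, tagged with DNA barcodes and pooled together with a tag-only sample. Each pool was held with 200 nmole of a random double-stranded 16-mer DNA library in Tris/NaCl/DTT/glycerol buffer for 30 min at room temperature, then washed, crosslinked in 0.1% formaldehyde, proximity-ligated with BsaI/T4 ligase (1 h, 37 °C), PCR-amplified and sequenced on an Illumina NextSeq500. Binding signal is the read frequency of each hexamer for a given factor divided by its frequency in the tag-only sample.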

The target of another test is T2, ELK1 (Homo sapiens, UniProt P19419 1-428).
T2 sequence: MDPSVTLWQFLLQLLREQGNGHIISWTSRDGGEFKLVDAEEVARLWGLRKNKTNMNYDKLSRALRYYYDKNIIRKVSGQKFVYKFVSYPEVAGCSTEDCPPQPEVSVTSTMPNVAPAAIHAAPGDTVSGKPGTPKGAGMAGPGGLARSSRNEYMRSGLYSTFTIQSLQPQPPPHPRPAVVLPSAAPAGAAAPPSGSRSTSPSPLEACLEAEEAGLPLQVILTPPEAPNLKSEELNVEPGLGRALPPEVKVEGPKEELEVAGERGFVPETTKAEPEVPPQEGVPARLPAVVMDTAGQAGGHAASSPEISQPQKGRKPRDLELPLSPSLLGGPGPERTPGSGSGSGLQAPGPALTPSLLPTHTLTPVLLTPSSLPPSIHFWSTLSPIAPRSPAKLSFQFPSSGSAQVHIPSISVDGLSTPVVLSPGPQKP
In outline:
as §1

A further test has as its target T3, GABPA (Homo sapiens, UniProt Q06546 1-454).
T3 sequence: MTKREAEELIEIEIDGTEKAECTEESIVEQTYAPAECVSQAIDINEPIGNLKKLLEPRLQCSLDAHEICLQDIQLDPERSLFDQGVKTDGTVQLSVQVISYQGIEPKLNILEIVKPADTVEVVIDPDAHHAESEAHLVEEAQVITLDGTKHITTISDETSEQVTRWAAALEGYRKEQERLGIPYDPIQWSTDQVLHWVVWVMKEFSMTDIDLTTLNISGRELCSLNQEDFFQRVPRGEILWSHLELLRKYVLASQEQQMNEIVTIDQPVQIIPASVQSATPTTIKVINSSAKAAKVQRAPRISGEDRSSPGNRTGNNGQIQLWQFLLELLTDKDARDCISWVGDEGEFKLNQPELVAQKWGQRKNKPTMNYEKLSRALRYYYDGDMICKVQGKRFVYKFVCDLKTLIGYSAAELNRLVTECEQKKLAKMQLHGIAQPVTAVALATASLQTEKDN
In outline: as §1

In a further test the target is T4, ERG (Homo sapiens, UniProt P11308 1-479).
T4 sequence: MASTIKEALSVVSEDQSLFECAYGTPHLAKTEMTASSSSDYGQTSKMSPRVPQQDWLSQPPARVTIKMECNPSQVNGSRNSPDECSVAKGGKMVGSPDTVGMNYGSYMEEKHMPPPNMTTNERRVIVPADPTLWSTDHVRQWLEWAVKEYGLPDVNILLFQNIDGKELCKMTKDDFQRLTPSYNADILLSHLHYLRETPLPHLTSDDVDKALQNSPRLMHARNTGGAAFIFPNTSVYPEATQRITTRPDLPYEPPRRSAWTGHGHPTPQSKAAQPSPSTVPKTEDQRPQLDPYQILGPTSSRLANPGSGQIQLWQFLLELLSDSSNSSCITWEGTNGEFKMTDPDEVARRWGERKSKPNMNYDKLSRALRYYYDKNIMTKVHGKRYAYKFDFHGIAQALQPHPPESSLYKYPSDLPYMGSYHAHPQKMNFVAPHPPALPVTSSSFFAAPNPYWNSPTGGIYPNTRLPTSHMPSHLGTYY
The gist of the method:
as §1

In a further test the target is ELF1 (Homo sapiens, UniProt P32519 1-619). In outline:
as §1

The next test addresses T5, EHF (Homo sapiens, UniProt Q9NZC4 1-300).
T5 sequence: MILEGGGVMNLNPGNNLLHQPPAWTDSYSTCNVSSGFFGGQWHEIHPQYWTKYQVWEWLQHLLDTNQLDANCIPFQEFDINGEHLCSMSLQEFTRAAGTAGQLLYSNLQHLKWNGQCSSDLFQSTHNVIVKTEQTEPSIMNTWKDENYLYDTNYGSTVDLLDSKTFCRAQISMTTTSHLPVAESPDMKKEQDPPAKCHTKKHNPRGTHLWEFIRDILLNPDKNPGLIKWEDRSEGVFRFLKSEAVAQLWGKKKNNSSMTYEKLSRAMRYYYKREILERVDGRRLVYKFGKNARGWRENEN
The gist of the method:
as §1

The target of another test is SPI1 (Homo sapiens, UniProt P17947 1-270). In outline: as §1
For another test, the target named is SPIB (Homo sapiens, UniProt Q01892 1-262). The gist of the method:
as §1

A further test has as its target T6, ELK3 (Homo sapiens, UniProt P41970 1-407).
T6 sequence: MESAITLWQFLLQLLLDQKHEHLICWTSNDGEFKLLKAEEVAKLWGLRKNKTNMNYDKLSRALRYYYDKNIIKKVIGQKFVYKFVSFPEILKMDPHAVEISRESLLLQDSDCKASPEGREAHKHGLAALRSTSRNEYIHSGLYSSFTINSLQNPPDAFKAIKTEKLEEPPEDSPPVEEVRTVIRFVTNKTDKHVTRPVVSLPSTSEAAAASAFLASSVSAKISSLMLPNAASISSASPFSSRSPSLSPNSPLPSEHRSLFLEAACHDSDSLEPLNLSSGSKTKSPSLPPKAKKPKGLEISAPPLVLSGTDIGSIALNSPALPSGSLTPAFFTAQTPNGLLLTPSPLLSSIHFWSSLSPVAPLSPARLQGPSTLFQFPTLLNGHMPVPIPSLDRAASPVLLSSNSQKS
The gist of the method:
as §1

Sequence of SPIB (Q01892 whole entry): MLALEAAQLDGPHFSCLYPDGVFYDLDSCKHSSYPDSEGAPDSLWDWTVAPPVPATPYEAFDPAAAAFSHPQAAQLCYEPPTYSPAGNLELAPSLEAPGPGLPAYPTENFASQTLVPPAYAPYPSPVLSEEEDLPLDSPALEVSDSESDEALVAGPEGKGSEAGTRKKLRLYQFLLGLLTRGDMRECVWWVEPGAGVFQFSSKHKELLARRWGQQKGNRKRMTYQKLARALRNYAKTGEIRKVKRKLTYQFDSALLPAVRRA
Sequence of ELF1 (P32519 whole entry): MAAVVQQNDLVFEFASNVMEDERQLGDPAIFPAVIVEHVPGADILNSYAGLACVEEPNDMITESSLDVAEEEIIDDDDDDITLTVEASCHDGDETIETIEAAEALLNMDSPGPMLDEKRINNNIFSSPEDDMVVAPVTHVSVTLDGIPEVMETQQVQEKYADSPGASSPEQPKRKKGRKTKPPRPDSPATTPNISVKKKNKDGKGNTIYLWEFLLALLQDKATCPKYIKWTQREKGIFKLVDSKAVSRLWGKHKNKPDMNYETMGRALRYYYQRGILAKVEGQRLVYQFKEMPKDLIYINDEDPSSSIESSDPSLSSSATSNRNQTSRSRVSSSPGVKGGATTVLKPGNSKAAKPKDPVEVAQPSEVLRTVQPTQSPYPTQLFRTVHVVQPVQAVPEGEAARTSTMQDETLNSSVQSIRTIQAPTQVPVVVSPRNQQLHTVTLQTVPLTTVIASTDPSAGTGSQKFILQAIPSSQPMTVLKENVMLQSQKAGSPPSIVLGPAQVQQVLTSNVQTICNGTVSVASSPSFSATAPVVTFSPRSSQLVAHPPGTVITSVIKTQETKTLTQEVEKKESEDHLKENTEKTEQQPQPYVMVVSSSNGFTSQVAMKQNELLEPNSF

For TATTAT, the binding signal is 1.3 fold enrichment (6-mer frequency, TF over GST control) with FLI1; 1.27 fold enrichment (6-mer frequency, TF over GST control) with ELK1; 1.21 fold enrichment (6-mer frequency, TF over GST control) in the test with GABPA; 1.25 fold enrichment (6-mer frequency, TF over GST control) in the test with ERG; 1.25 fold enrichment (6-mer frequency, TF over GST control) with ELF1; 1.25 fold enrichment (6-mer frequency, TF over GST control) in the test with EHF. Moreover, the binding signal in the test with SPI1 was 1.2 fold enrichment (6-mer frequency, TF over GST control); with SPIB, 1.24 fold enrichment (6-mer frequency, TF over GST control); with ELK3, 1.12 fold enrichment (6-mer frequency, TF over GST control).
Regarding CTCTGG, the binding signal was 1.31 fold enrichment (6-mer frequency, TF over GST control) with FLI1; 1.5 fold enrichment (6-mer frequency, TF over GST control) with ELK1; 1.3 fold enrichment (6-mer frequency, TF over GST control) in the test with GABPA; 1.28 fold enrichment (6-mer frequency, TF over GST control) with ERG; 1.34 fold enrichment (6-mer frequency, TF over GST control) with ELF1; 1.35 fold enrichment (6-mer frequency, TF over GST control) in the test with EHF. Further, the binding signal with SPI1 is 1.4 fold enrichment (6-mer frequency, TF over GST control); in the test with SPIB, 1.12 fold enrichment (6-mer frequency, TF over GST control); in the test with ELK3 it was 1.48 fold enrichment (6-mer frequency, TF over GST control).
TACTTG: the binding signal with FLI1 is 1.39 fold enrichment (6-mer frequency, TF over GST control); in the test with ELK1, 1.39 fold enrichment (6-mer frequency, TF over GST control); in the test with GABPA, 1.34 fold enrichment (6-mer frequency, TF over GST control); with ERG it was 1.18 fold enrichment (6-mer frequency, TF over GST control); with ELF1, 1.32 fold enrichment (6-mer frequency, TF over GST control); with EHF, 1.32 fold enrichment (6-mer frequency, TF over GST control). In addition, the binding signal with SPI1 is 1.27 fold enrichment (6-mer frequency, TF over GST control); with SPIB, 1.44 fold enrichment (6-mer frequency, TF over GST control); in the test with ELK3, 1.35 fold enrichment (6-mer frequency, TF over GST control).
As to AATGCA, the binding signal in the test with FLI1 was 1.25 fold enrichment (6-mer frequency, TF over GST control); with ELK1 it was 1.28 fold enrichment (6-mer frequency, TF over GST control); with GABPA it was 1.28 fold enrichment (6-mer frequency, TF over GST control); with ERG, 1.29 fold enrichment (6-mer frequency, TF over GST control); with ELF1 it was 1.27 fold enrichment (6-mer frequency, TF over GST control); with EHF, 1.25 fold enrichment (6-mer frequency, TF over GST control). Moreover, the binding signal is 1.21 fold enrichment (6-mer frequency, TF over GST control) in the test with SPI1; 1.34 fold enrichment (6-mer frequency, TF over GST control) with SPIB; 1.3 fold enrichment (6-mer frequency, TF over GST control) with ELK3.
For ATTGCG, the binding signal was 1.33 fold enrichment (6-mer frequency, TF over GST control) with FLI1; 1.06 fold enrichment (6-mer frequency, TF over GST control) with ELK1; 1.3 fold enrichment (6-mer frequency, TF over GST control) with GABPA; 1.16 fold enrichment (6-mer frequency, TF over GST control) with ERG; 1.27 fold enrichment (6-mer frequency, TF over GST control) with ELF1; 1.28 fold enrichment (6-mer frequency, TF over GST control) with EHF. The binding signal with SPI1 is 1.44 fold enrichment (6-mer frequency, TF over GST control); with SPIB, 1.1 fold enrichment (6-mer frequency, TF over GST control); with ELK3, 1.27 fold enrichment (6-mer frequency, TF over GST control).
TCTGCA: the binding signal with FLI1 was 1.42 fold enrichment (6-mer frequency, TF over GST control); with ELK1, 1.4 fold enrichment (6-mer frequency, TF over GST control); with GABPA, 1.31 fold enrichment (6-mer frequency, TF over GST control); with ERG, 1.25 fold enrichment (6-mer frequency, TF over GST control); in the test with ELF1, 1.3 fold enrichment (6-mer frequency, TF over GST control); with EHF it was 1.27 fold enrichment (6-mer frequency, TF over GST control). Besides, the binding signal was 1.33 fold enrichment (6-mer frequency, TF over GST control) with SPI1; 1.41 fold enrichment (6-mer frequency, TF over GST control) in the test with SPIB; 1.48 fold enrichment (6-mer frequency, TF over GST control) with ELK3.
Consider ATTTGA, for which the binding signal was 1.34 fold enrichment (6-mer frequency, TF over GST control) with FLI1; 1.1 fold enrichment (6-mer frequency, TF over GST control) in the test with ELK1; 1.26 fold enrichment (6-mer frequency, TF over GST control) in the test with GABPA; 1.23 fold enrichment (6-mer frequency, TF over GST control) with ERG; 1.12 fold enrichment (6-mer frequency, TF over GST control) with ELF1; 1.27 fold enrichment (6-mer frequency, TF over GST control) with EHF. Also, the binding signal in the test with SPI1 is 1.17 fold enrichment (6-mer frequency, TF over GST control); with SPIB, 1.36 fold enrichment (6-mer frequency, TF over GST control); with ELK3, 1.05 fold enrichment (6-mer frequency, TF over GST control).
For TAGCCC, the binding signal is 1.23 fold enrichment (6-mer frequency, TF over GST control) with FLI1; 1.18 fold enrichment (6-mer frequency, TF over GST control) with ELK1; 1.12 fold enrichment (6-mer frequency, TF over GST control) with GABPA; 1.12 fold enrichment (6-mer frequency, TF over GST control) with ERG; 1.08 fold enrichment (6-mer frequency, TF over GST control) with ELF1; 1.21 fold enrichment (6-mer frequency, TF over GST control) with EHF. Moreover, the binding signal with SPI1 was 1.13 fold enrichment (6-mer frequency, TF over GST control); with SPIB, 1.16 fold enrichment (6-mer frequency, TF over GST control); with ELK3, 1.24 fold enrichment (6-mer frequency, TF over GST control).
